Measurements from PubChem BioAssay AID485364 (National Center for Advancing Translational Sciences (NCATS), 2010).
Out of some 360,000 compounds screened, about 11,000 (3.1%) were called active. Another 4% or so got no clear call; they are omitted. Calls come from the whole dose curve; as a rule, active = well fitted inhibition curve with a large enough effect; inconclusive = small, poorly fitted or top-dose-only effect; inactive = no such curve, though single readings can be large or run the other way. The sample as a whole holds a higher share of actives than the screen did.

The compounds below were run against Schistosoma mansoni thioredoxin glutathione reductase (TGR) (UniProt Q962Y6) (assay: qHTS Assay for the Inhibitors of Schistosoma Mansoni Peroxiredoxins). Conditions: purified TGR, DTNB reduction, TNB absorbance 405 nm; series mostly up to 114 µM; activity change, negative = inhibition: at the top concentration.
Text: Schistosomiasis is a major neglected tropical disease that currently affects over 200 million. It is caused by different species of flatworms, such as Schistosoma mansoni. Over the last century, drugs to treat the disease have evolved from potassium antimonyl tartrate, artemisinin, oxamniquine, to praziquantel, with praziquantel remaining the universally-used single drug of choice over the past three decades. However, transmission rates have changed little with praziquantel, and there is evidence for the development of drug resistant parasites. Because there is currently no suitable alternative therapy available, there is an urgent need to identify new targets and drugs for schistosomiasis treatment. Thioredoxin glutathione reductase (TGR), one uniquely positioned S. mansoni enzyme, has been identified as a major component of the worms' distinct and compressed antioxidant "firewall". TGR is a multifunctional enzyme that catalyzes the interconversion between reduced and oxidized forms of both glutathione (GSH) and thioredoxins, thus making it an attractive new antiparasitic target. Recently, a quantitative high-throughput screen of the NIH Molecular Libraries Small Molecule Repository (MLSMR, ~71K at the time of the screen in 2007) was performed using an assay that targeted both TGR and peroxiredoxin2 (Prx2, an H2O2-reducing enzymatic component of the S. mansoni redox "firewall") by following the decrease of NADPH fluorescence. […] Additional mechanistic link between exogenous NO donation and parasitic injury for the oxadiazole-2-oxide class of compounds was also expanded and better defined. Although the screen addressed both TGR and Prx2, the assay required post-screen target deconvolution for further characterization of the actives. In addition, the fluorescence assay was also subject to fluorescence interference from compound library members. We have developed a 1536-well-based kinetic HTS assay to address TGR alone. The assay followed the reduction of 5, 5'-dithiobis (2-nitrobenzoic acid) (DTNB) (Ellman's reagent) by NADPH and measured the increase in absorbance at 412 nm of the reaction product, TNB. […] This assay format can be used to screen the current MLSMR collection (with >300K compounds available) to find novel TGR inhibitors. Furoxan is a good choice to serve as a positive control in the primary HTS assay.
Three microliters of reagents (100 uM NADPH and 20 nM TGR or 100 uM NADPH as no-enzyme control) were dispensed into 1,536-well black clear-bottomed plates. Compounds (23 nL) were transferred via Kalypsys pin tool equipped with 1536-pin array (10 nL slotted pins, V&P Scientific, San Diego, CA). The plates were then be incubated for 15 min at room temperature, and 1 uL aliquot of 500 uM NADPH were added, immediately followed by a 1 uL aliquot of 15 mM DTNB to start the reaction. The plate was transferred to a ViewLux high-throughput CCD imager (Perkin-Elmer, Wellesley, MA) where kinetic measurements of the TNB absorbance were acquired using a 405 excitation filter. Throughout the screen, reagent bottles and all liquid lines were made light-tight to minimize reagent degradation. All screening operations were performed on a fully integrated robotic system (Kalypsys, San Diego, CA) containing one RX-130 and two RX-90 anthropomorphic robotic arms (Staubli, Duncan, SC). Library plates were screened starting from the lowest and proceeding to the highest concentration, and a "double-dipping" step of the highest concentration was required to access higher concentrations of compounds. Vehicle-only plates, with DMSO being pin-transferred to the entire column 5-48 compound area, were inserted uniformly at the beginning and the end of each library in order to monitor for and record any shifts in the background, which can be affected by reagent dispensers or loss in enzyme activity overtime. […]
% is set by controls: 0 for no effect and ±100 for the full control effect; potency is the fitted concentration of half-maximal effect.
Note: nearly all actives have a fitted effect of over 60% in size.

Structure (SMILES) | activity change, negative = inhibition | Potency
COc1ccc(C(=O)N2CCC(c3nc4ccccc4o3)CC2)cc1 | 0.203% (inactive) | 
CCC1=Nc2cc(C(=O)NCCCN3CCOCC3)ccc2Sc2ccc(Br)cc21 | 4.06% (inactive) | 
CCc1ccc(NC(=O)NC(C)c2ccc3c(c2)OCO3)cc1 (stereo not given) | -3.56% (inactive) | 
COc1ccc(C(=O)c2c(C)oc3cc([N+](=O)[O-])c(O)c([N+](=O)[O-])c23)cc1 | -31.7% (inactive) | 
O=S(=O)(Nc1ncccn1)c1ccc(NS(=O)(=O)c2cccc(Cl)c2Cl)cc1 | 1.1% (inactive) | 
O=C(COc1ccc(Cl)cc1)Nc1ccccc1OCc1cc(=O)n2ccccc2n1 | 2.3% (inactive) | 
Cc1ccc(S(=O)(=O)N2CCCc3cc(NS(=O)(=O)c4cc(C)ccc4C)ccc32)cc1 | 6.35% (inactive) | 
CCOc1ccccc1C(=O)NCc1ccc2c(c1)CCN2C(=O)c1ccc(F)cc1 | 0.127% (inactive) | 
O=C(Nc1ccccc1N1CCOCC1)c1csc2c1CCCC2 | -5.36% (inactive) | 
CCOC(=O)CN(C)Cc1c[nH]c2ccccc12 |  | 35.5 µM (active)
Cc1cccc(NC(=O)CN2CCCN(S(=O)(=O)c3ccc(Br)s3)CC2)c1 |  | 25.1 µM (active)
Cn1cnnc1Sc1ccc(S(C)(=O)=O)cc1[N+](=O)[O-] |  | 35.5 µM (active)
C=CCOC(=O)C1=C[C@@H](c2ccccc2)C[C@@H](OCc2ccc(CO)cc2)O1 | -32% (inactive) | 
Cc1ccc(C2CCN(C(=O)c3cnn(-c4ccccc4Cl)c3C3CCN(C(=O)OC(C)(C)C)CC3)C2)cc1 (stereo not given) | -6.14% (inactive) | 
CCCCNC(=O)CSc1nc2cc3c(cc2c(=O)n1CCCCCC(=O)NCc1ccc2c(c1)OCO2)OCO3 | -5.38% (inactive) | 
CC(C)OC(=O)CN1CCN(c2ccc(Cl)cc2)CC1 | -6.1% (inactive) | 
Cc1ccc(Sc2cc(C(=O)c3ccccc3C(=O)O)ccc2[N+](=O)[O-])cc1 | -7.05% (inactive) | 
Cc1ccc(CCNC(=O)c2ccc(CNS(=O)(=O)c3ccc(C)cc3)cc2)cc1 | -4.55% (inactive) | 
CC(=O)N1CCN(CCN=CC2=C(O)CC(C)(C)CC2=O)CC1 |  | 28.2 µM (active)
COC(=O)c1cc(NC(=O)CCc2c(C)nc3c4c(C)cc(C)nc4nn3c2C)cc(C(=O)OC)c1 | -4.76% (inactive) | 
COc1ccc(C(CCN(Cc2ccc(OC)c(OC)c2)C(=O)CCl)c2ccccc2)cc1 (stereo not given) |  | 8.91 µM (active)
O=C(/C=C/c1ccc(F)cc1)NC(=S)NNC(=O)c1cccnc1 | -1.91% (inactive) | 
Cn1sc(=O)c2cc(S(=O)(=O)NC3CC3)ccc21 |  | 1.58 µM (active)
CCS(=O)(=O)c1cc([N+](=O)[O-])c(Sc2ccccc2N)s1 |  | 20 µM (active)
CCOc1ccc(CNC(=O)Cn2cc3c(n2)-c2c(oc(C(=O)N4CCCC4)c2C)CC3)cc1 | -0.78% (inactive) | 

Structure (SMILES) | activity change, negative = inhibition | Potency
COc1ccc(Cn2c(=O)n(-c3ccccc3C)c(=O)c3c4c(sc32)CN(C(C)=O)CC4)cc1 | 0.349% (inactive) | 
O=C(CCCCCn1c(=O)[nH]c2ccccc2c1=O)NCCc1c[nH]c2ccccc12 | 1.93% (inactive) | 
Cc1ccc(S(=O)(=O)c2nc(-c3cccs3)oc2N2CCCCC2)cc1 | -26.4% (inactive) | 
COC(=O)c1ccc(-c2noc(CN(Cc3ccccn3)CC3CCCO3)n2)cc1 (stereo not given) | 7.28% (inactive) | 
COc1cccc(-c2nc3n(n2)C(c2ccccc2Cl)C(C(N)=O)=C(C)N3)c1 (stereo not given) | -0.143% (inactive) | 
CCCCC(O)(CCCC)C(=O)NN(C(=O)CCl)c1ccccc1 |  | 8.91 µM (active)
CCOC(=O)c1ccc(NC(=O)CCn2cnnn2)cc1 |  | 89.1 µM (active)
Cc1cccc(NC(=O)/C(=C\c2ccco2)NC(=O)c2ccccc2)c1 |  | 20 µM (active)
CN(Cc1ccccc1)S(=O)(=O)c1ccc(F)c(C(=O)Nc2cccc(Cl)c2Cl)c1 | 12.7% (inactive) | 
Cc1ccc(CN2CCC(n3nccc3NC(=O)CCCc3ccccc3)CC2)o1 | -60.4% (inactive) | 
Cc1ccc2nc(COc3ccc(NC(=O)COc4ccccc4F)cc3)cc(=O)n2c1 | 2.09% (inactive) | 
CC(=O)N1c2ccccc2CC1C(=O)N1CCN(c2ccc(F)cc2)CC1 (stereo not given) | 1.54% (inactive) | 
Oc1ccc2ccccc2c1C=Nc1ccccc1 |  | 12.6 µM (active)
CCCOC(=O)CC1C(=O)NCCN1Cc1ccc(F)cc1 (stereo not given) | 0% (inactive) | 
C=CCn1c(SCC(=O)NC(=O)Cc2ccccc2)nc2ccccc2c1=O |  | 89.1 µM (active)
Cc1c(CNC(C)c2ccccc2)c(C(=O)O)c(C)n1Cc1c(F)cccc1Cl (stereo not given) | -1.38% (inactive) | 
Cc1ccc(-n2ncc(C(=O)N(C)Cc3ccccc3)c2-n2cccc2)cc1 | 2.53% (inactive) | 
Cc1ccc(-n2nc(CO)c(C(=O)NCCc3ccccc3)n2)cc1 | 0.121% (inactive) | 
CC(=O)Nc1ccc(NC(=O)CN2CCCC(C)C2)c(Cl)c1 (stereo not given) | 9.99% [at 11.4 µM] (inactive) | 
Cc1ccc(N2CCN(S(=O)(=O)c3ccc(F)cc3)CC2)c(C)c1 | 9.41% (inactive) | 
CC1(C)CC(=O)C(N=Nc2ccc(S(=O)(=O)N3CCCCCC3)cc2)=C(O)C1 | -12% (inactive) | 
CC1(C)CCSC(/C=C/c2ccccc2)=N1 |  | 17.8 µM (active)
O=C(c1ccc2c(c1)N(Cc1ccccc1)C(=O)c1ccccc1S2(=O)=O)N1CCC(Cc2ccccc2)CC1 | 9.31% (inactive) | 
CC(=O)Nc1c(C)nn(-c2ccccc2)c1N1CCC(C(=O)Nc2cc(Cl)ccc2C)CC1 | -5.66% (inactive) | 
CCOc1ccc(/C=C(\C#N)c2nc3ccccc3c(=O)[nH]2)cc1OC | 1.74% (inactive) | 
